Measurements reported in ChEMBL document CHEMBL3988442, “University of Dundee, Small-Polar-MMV Screening Library” (2021).
The whole screen tested about 48,000 compounds, of which about 13,000 (27%) showed an effect of 50% or more. Some of the results follow.

Tested on: Wolbachia pipientis
Test: Anti-Wolbachia Cell-Based Screen
Assay type: functional
Set-up: scale not given: in the data most compounds retested in dose-response had high values
Conditions: 5 µM

SMILES | Percent Effect
Cn1cccc1C(=O)N1CCC(c2nccn2Cc2ccncc2)CC1 | 14.15%
CCCN(Cc1nccn1C)C(=O)c1cc(C)nc(C)n1 | -2.808%
O=C(c1ccc2c(c1)CCO2)N1CCN(c2ncccn2)CC1 | 13.67%
Cc1ncsc1CN1CCn2c(COc3cccnc3)cnc2C1C.O=C(O)C(F)(F)F.O=C(O)C(F)(F)F (stereo unspecified) | -6.197%
CN1CCCc2sc(C(=O)NCc3cccnc3)nc21 | -7.154%
CCN1C(=O)CC[C@@H]2[C@H]1CCN2S(=O)(=O)c1cccs1 | 2.968%
CC1c2ccc(F)cc2CCN1C(=O)c1nc(=O)[nH][nH]1 (stereo unspecified) | 110%
FC(F)(F)c1nnc2n1CCN(c1nc(C3CC3)ns1)C2 | 7.167%
Cc1cc(C(=O)CN2C(=O)c3ccccc3CS2(=O)=O)c(C)[nH]1 | 11.78%
CNS(=O)(=O)c1ccccc1N1CCN(C(C)C(N)=O)CC1 (stereo unspecified) | -9.322%
Cc1ccc(N2CCCC(NCc3cccc4c3OCCO4)C2)nn1 (stereo unspecified) | 17.19%
CN(Cc1nc(C(F)(F)F)cs1)C(=O)CCc1ccccn1 | 104.8%
CC(C)C(=O)NCCNC(=O)C12CCC(=O)N1c1cc(Cl)ccc1S2 (stereo unspecified) | -7.313%
COCCN(c1cc(C)nc2nc(C(F)(F)F)nn12)C1CCCC1 | -0.8248%
CCOc1cccc2c1OCC(C(=O)NS(=O)(=O)c1c(C)noc1C)=C2 | 100.1%
N#Cc1ccc(CNC(=O)NC2CCN(c3ncccn3)CC2)cc1 | 5.422%
Cc1cc(NC(=O)CSc2nc(=O)ccn2C(C)C)no1 | -5.923%
Cc1cccc(CN2Cc3[nH]nc(COCC4CC4)c3C2)n1.O=C(O)C(F)(F)F | -6.126%
Cc1nc(-c2noc3ccc(C(=O)NCCN(C)C)cc23)co1 | -5.984%
NC(=O)c1nc(-c2ccc(Cl)cc2Cl)oc1N | 118.4%
CCC(C)NC(=O)NCCC(=O)N1CCN(c2ccccn2)CC1 (stereo unspecified) | 129.1%
COc1cc(NC(=O)NC2CC2)ccc1N1CCOC1=O | -6.648%

SMILES | Percent Effect
CCN(CC)Cc1ccccc1NC(=O)N(C)Cc1ccc(OC)cc1 | -34.67%
Cc1nc2ccccc2nc1CN1CCn2nc(CCC(=O)O)cc2C1 | 11.39%
Cc1cc(CC(=O)NCC(O)COc2ccc(F)c(F)c2)n[nH]1 (stereo unspecified) | -4.204%
Cc1cc(C2CCCN2C(=O)CN(C)Cc2ccccc2)no1 (stereo unspecified) | -3.366%
CCNC(=O)[C@@H]1C[C@H](N)CN1c1cc(C(F)(F)F)nc(N(C)C)n1 | -10.07%
CN(Cc1nc(CS(C)(=O)=O)no1)c1ccccc1 | 1.355%
CC(C)n1nc2c(cc1=O)CN(Cc1nc(-c3ccco3)no1)CC2 | -11.95%
Cn1cc(CNC(=O)C2CCCN(Cc3cccc(F)c3)C2)cn1 (stereo unspecified) | -5.601%
O=C(c1cnc(O)cn1)N(Cc1ccsc1)CC1CCCO1 (stereo unspecified) | -2.864%
CS(=O)(=O)c1snnc1C1CCN(Cc2cccnc2)CC1 | 133.5%
Fc1cccnc1N1CCC(NCc2cccc3cn[nH]c23)C1 (stereo unspecified) | 4.996%
N#Cc1cccnc1OC1CCN(C(=O)c2cc(C3CC3)on2)CC1 | -1.829%
CC(C)S(=O)(=O)c1ccccc1C(=O)NCC1Cc2ccccc2O1 (stereo unspecified) | -14.53%
c1cnc(-c2nc(CN3CCCC(Cn4cncn4)C3)cs2)nc1 (stereo unspecified) | 1.551%
CCN1CCC2(CC1)CN(C(C)=O)c1ccc(C)cc12 | -4.945%
COC(=O)c1cccc(C(=O)N2CCN(c3ccccc3F)CC2)n1 | 5.907%
O=C(NCC1CC1)c1cc2c(s1)CCN2C(=O)c1cccnc1 | 93.16%
CC(C)c1nc(-c2cc(C(=O)NCCCO)c3ccccn23)cs1 | -2.585%
CN(C)CCOCC1CN(C(=O)c2cccnc2)Cc2ccnn2C1 (stereo unspecified) | -7.083%
CS(=O)(=O)NCCNC(=O)C1(c2cccc(Cl)c2)CC1 | 8.855%
COc1ccc(C(=O)N2CC[C@@H](N3CCC(O)CC3)[C@H](O)C2)cc1C | -6.669%
O=C(Nc1nccs1)N(CCO)Cc1ccsc1 | -2.808%

SMILES | Percent Effect
COC(=O)c1cccc(S(=O)(=O)NC(=O)CC2CCCC2)c1 | 1.549%
Cc1ccc(-n2nnc(C(=O)NCC3(CO)CC3)c2C2CC2)cc1 | 112.7%
NS(=O)(=O)N1CCC(C(=O)Nc2cccc(OC(F)F)c2)CC1 | 23.74%
COC(=O)CSc1nnc2[nH]c(=O)c3c(n12)CCCC3 | -5.705%
CN(C)C(CNc1c(NCc2ccco2)c(=O)c1=O)c1ccccc1 (stereo unspecified) | 131.6%
Cc1occc1C(=O)N1CCC2(CCN(Cc3nccs3)CC2)C1 | 13.46%
CC(C)c1cc(C(=O)N2CCCC(c3cc(=O)nc4n3CCC4)C2)no1 (stereo unspecified) | 118.8%
Cc1ccc(N2CCCN(C(=O)c3cc(Cl)c[nH]3)CC2)nn1 | -5.212%
Cc1cnc(CNC2CCc3nc(C(C)C)nn3C2)cn1 (stereo unspecified) | 130.4%
O=C(CCOCC(F)(F)F)N1CCCC(n2ccnc2)C1 (stereo unspecified) | 105.8%
Cn1ncc(C(=O)O)c1C(=O)Nc1nc2ccccc2s1 | 107.6%
O=C(CCc1nccs1)N1CCC(N2CCNC2=O)CC1 | -13.84%
Cc1sc2nc(SC(C)c3nc(C(C)(C)C)no3)nc(N)c2c1C (stereo unspecified) | 10.97%
Cn1cc(CN2CCC3(CC2)CN(c2cccnc2)C(=O)CO3)cn1 | 89.07%
O=C(NC1CC(=O)N(C2CC2)C1)c1ccc(Cl)s1 (stereo unspecified) | -7.498%
Cc1csc(N2CCCN(C(=O)C3(C#N)CCCCC3)CC2)n1 | -2.808%
NC(=O)c1cnn2c1NCC(CNCCc1ccco1)C2 (stereo unspecified) | -4.106%
CC(NC(=O)CN1C=Nc2ccccc2S1(=O)=O)C1CC1 (stereo unspecified) | 22.51%
COc1ccc(NC(=O)NC(C)c2nc[nH]n2)cc1Cl (stereo unspecified) | -12.73%
Cc1csc(CNC(=O)N(C)Cc2cnn(C)c2)n1 | 7.256%
O=C(CCCOc1cccc(F)c1)N1CCCC(n2cncn2)C1 (stereo unspecified) | 133%
O=C(O)C(F)(F)F.c1csc(CN2CCC3(CCCN(c4nncs4)C3)C2)n1 (stereo unspecified) | -3.653%

SMILES | Percent Effect
c1cnc(Nc2cncc(C3CCCN(c4ncccn4)C3)n2)nc1 (stereo unspecified) | 144.2%
Cc1cnn(CC(C)NCc2nc(-c3cccnc3)no2)c1 (stereo unspecified) | 10.95%
O=S(=O)(NCC1CCN(c2cnccn2)CC1)c1cccs1 | 107.7%
CCOC1COC2(CCN(S(=O)(=O)c3ccc(F)cc3)CC2)C1 (stereo unspecified) | -48.73%
Cc1ccc(C(=O)N(C)C)cc1NC(=O)COCC1CC1 | -15.5%
COc1ccccc1C(=O)N(C)Cc1ncc(C)c(OC)c1C | -3.019%
O=C(NCc1ccccn1)C1CN(c2nc3ccccc3s2)CCN1 (stereo unspecified) | 4.696%
COCCn1cnc2ccc(NC(=O)c3c(C)noc3C)cc2c1=O | 114.6%
CC(NCCn1c(=O)oc2ccccc21)c1ccccn1 (stereo unspecified) | -1.92%
NC(=O)COc1ccc(C(=O)N2CCCC(n3ccnc3)C2)cc1 (stereo unspecified) | 96.26%
Cc1cccc(-c2noc(CN3CCCC3Cn3cccn3)n2)c1 (stereo unspecified) | 3.964%
Cc1ccc(C(=O)N2C[C@@H](N3CCN(C)CC3)[C@H]3OCCC[C@H]32)cn1 | 115.4%
CCc1nc(C)c(C2CC(=O)Nc3c2c(-c2ccccn2)nn3C)[nH]1 (stereo unspecified) | 6.33%
Cc1ccn(CCC(=O)N2CCCC(Cc3cccnc3)C2)n1 (stereo unspecified) | 122.4%
O=C(O)c1cc(-c2cccnc2)cc(S(=O)(=O)NCc2ccccn2)c1 | -2.76%
O=C(O)C(F)(F)F.c1coc(CN2CCO[C@H]3[C@H](OCC4CCCC4)CC[C@@H]32)c1 | 101%
CCCOC(=O)C(C)Sc1nnnn1C1CCOCC1 (stereo unspecified) | -23.26%
COCCN1CCC(NC(=O)NCC2(c3ccccc3)CC2)C1 (stereo unspecified) | -5.464%
O=C(O)C1c2nc[nH]c2CCN1Cc1ccccc1-c1ccccc1 (stereo unspecified) | -6.694%
Cc1nc(-c2cn(CCN)nn2)n(-c2ccc(C(F)(F)F)cc2)n1 | -70.01%
COCc1nc(C)cc(Nc2ccc3c(c2)CC(=O)N3)n1 | -4.999%
O=C(c1cocn1)N1CCC2(CC1)CC(OCC1CC1)CO2 (stereo unspecified) | 7.124%

SMILES | Percent Effect
CCN(CC)C(=O)c1cc(C2(C)CCN(C(C)=O)CC2)nc(C)n1 | 112.9%
Cc1cc(C)cc(OCCC(=O)N2CCCC(n3cncn3)C2)c1 (stereo unspecified) | -4.983%
COC[C@]12COC[C@H]1CN(C(=O)c1ccc(F)cc1C)C2 | -9.416%
COc1ccc2c(ccn2CC(=O)Nc2n[nH]c(CC(C)C)n2)c1 | 220.2%
COCc1nnc(C(=O)N2CCCC(O)C2)o1 (stereo unspecified) | 102.5%
CC(C)Cn1cnc2ccc(NC(=O)CCCn3cccn3)cc2c1=O | 102.5%
Cn1cnc2c1CCN(Cc1csc(-c3ccsc3)n1)C2 | 1.661%
Cn1cc(C(NCc2ccc(F)cc2)c2cccc(F)c2)cn1 (stereo unspecified) | -2.157%
Cl.O=S(=O)(N1CCCCC1)N1CCc2nc(C3CCNCC3)ncc2C1 | -9.776%
c1ccc(-c2nc(CN3CCn4c(nnc4C4CC4)C3)cs2)cc1 | 1.064%
COCCO[C@H]1CCN(c2cc(OC)ncn2)[C@H]1Cc1cccnc1.O=C(O)C(F)(F)F | -7.888%
CO[C@H]1CC[C@H]2[C@H]1OCCN2CCOCc1ccccc1.O=C(O)C(F)(F)F | -1.824%
CC1(C)CCN(S(=O)(=O)N2CCCC(c3cccc(C(=O)O)c3)C2)CC1 (stereo unspecified) | 0.9326%
Cc1n[nH]c(C)c1CN(C)C(C(=O)O)c1c(F)cccc1OC(C)C (stereo unspecified) | -15.01%
CCn1nccc1CNC(=O)C1CC1 | 8.516%
O=C1CCCN1C1CCN(S(=O)(=O)CCOc2ccc(F)cc2)CC1 | 0.4633%
CC(C)CC(O)C1CCN(C(=O)c2ccc(C(C)C)[nH]c2=O)CC1 (stereo unspecified) | -16.76%
CCc1nc(CNc2cc(C)nc(-c3cccnc3)n2)cs1 | 88.21%
